Reference: PubChem BioAssay (NCI)
About 83,000 compounds went through this panel and 20% of them were active in at least one assay; those are over-represented in the sample as a whole.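 Percent growth is the endpoint: 0 to 100 indicates growth inhibition (40 means 60% inhibition), 0 means no net growth, and negative values indicate cell death.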 Calls of active or inactive are those of the source. How the source made its calls: active means growth percent below 10; inactive means the rest.

Test system: MDA-MB-468 breast
Assay: NCI-60 one-dose screen, 48 h (100 = growth as untreated, 0 = no growth, -100 = all killed)
Conditions: 10 µM unless noted

**Q.** Which growth does the source give for `CC(C)(C)CC(C)(C)Nc1c(-c2c(O)c3ccccc3oc2=O)nc2sc3ccccc3n12` here?
**A.** 22.4% (inactive)

**Q.** For `Cc1nc2cc(Nc3nc(N4CCCCC4)nc(N4CCOCC4)n3)ccc2n1Cc1ccccc1`, which growth is on record?
**A.** 70.1% (inactive)

**Q.** How did the growth turn out when `N#CC1(Nc2ccc3c4c(cccc24)CC3)CCCCC1` was run?
**A.** -35.3% (active)

**Q.** How did the growth turn out when `Cc1ccc(Nc2nc(NCCO)c3ccccc3n2)cc1C` was run?
**A.** 32.9% (inactive)

**Q.** Which growth does the source give for `CC(C)(C)c1cc(Br)cc(C(C)(C)C)c1O` here?
**A.** 110% (inactive)

**Q.** With `CC(=O)OC[C@]12CCC(C)(C)C[C@H]1[C@@]1(O)[C@H](O)C[C@@H]3[C@@]4(C)CCCNC(C)(C)[C@@H]4CC[C@@]3(C)[C@]1(C)CC2` as the compound, how does the growth read?
**A.** 115% (inactive)

**Q.** `CCOC(=S)Sc1ccc([N+](=O)[O-])cc1[N+](=O)[O-]` was tested. Which growth did it give?
**A.** 52.7% (inactive)

**Q.** With `O=C(/C=C\c1ccc2ccccc2n1)c1cc(Cl)ccc1O` as the compound, how does the growth read?
**A.** 107% (inactive)

**Q.** For `CC(=O)Nc1ccc2c(c1)C(=O)c1cccc(C(=O)O)c1-2`, which growth is on record?
**A.** 90.9% (inactive)

**Q.** Which growth does the source give for `CC(=O)/C(Cc1ccccc1)=N/O` here?
**A.** 99.1% (inactive)

**Q.** `CC(C)(C)c1nn(-c2ccccc2)c2c1CC1(CN2Cc2ccc3c(c2)OCO3)C(=O)c2ccccc2C1=O` was tested. Which growth did it give?
**A.** 111% (inactive)

**Q.** How did the growth turn out when `CCO/C=N/C1=C(C#N)C(c2ccc(OC)cc2)c2sc3c(F)cccc3c2O1` (stereo not given) was run?
**A.** 17.7% (inactive)

**Q.** With `ClCCn1cnc2c(SCc3ccccc3)ncnc21` as the compound, how does the growth read?
**A.** 74.8% (inactive)

**Q.** How did the growth turn out when `Cn1cnc2c1c(=O)n(CCC(=O)Nc1ccc(F)cc1)c(=O)n2C` was run?
**A.** 113% (inactive)

**Q.** For `O=S(=O)(Nc1ccccc1Cl)c1ccc(-c2cnc(C3CC3)o2)cc1`, which growth is on record?
**A.** 6.43% (active)

**Q.** With `Cc1cc(N2CCN(CCNc3ccnc4cc(Cl)ccc34)CC2)nc(N2CCOCC2)n1` as the compound, how does the growth read?
**A.** 24.3% (inactive)

**Q.** `O=C(N/N=C(\CS(=O)(=O)c1ccccc1)c1cc2ccccc2oc1=O)c1ccccc1` was tested. Which growth did it give?
**A.** 117% (inactive)

**Q.** With `COc1ccc(C(=O)/C=C/c2ccc(OCc3ccc(C)cc3)c(OC)c2)cc1OC` as the compound, how does the growth read?
**A.** 49.9% (inactive)

**Q.** With `O=C(OC[C@H]1O[C@H](OC(=O)c2cc(O)c(O)c(OC(=O)c3cc(O)c(O)c(O)c3)c2)[C@H](OC(=O)c2cc(O)c(O)c(OC(=O)c3cc(O)c(O)c(O)c3)c2)[C@@H](OC(=O)c2cc(O)c(O)c(OC(=O)c3cc(O)c(O)c(O)c3)c2)[C@@H]1OC(=O)c1cc(O)c(O)c(OC(=O)c2cc(O)c(O)c(O)c2)c1)c1cc(O)c(O)c(OC(=O)c2cc(O)c(O)c(O)c2)c1` as the compound, how does the growth read?
**A.** 54.1% (inactive)

**Q.** `COc1ccc(C2=C(c3ccccc3)c3ccc(OC(C)=O)cc3OC2(C)C)cc1` was tested. Which growth did it give?
**A.** 86.2% (inactive)

**Q.** `CCN1C(=O)N(CC)C2C1NN=c1s/c(=C\c3cccs3)c(=O)n12` (stereo not given) was tested. Which growth did it give?
**A.** 15.3% (inactive)

**Q.** How did the growth turn out when `CC(=O)O[C@@H]1/C=C/C(=O)N[C@@H](C)CCC/C=C/[C@@H]2CCC[C@H]21` was run?
**A.** 101% (inactive)

**Q.** Which growth does the source give for `CCOC(=O)c1c(C)oc2ncnc(Nc3ccc(NC(=O)Nc4ccc(CC)cc4)cc3)c12` here?
**A.** 128% (inactive)

**Q.** For `NS(=O)(=O)c1ccc(N2N=C(c3cccs3)CC2c2ccccc2O)cc1` (stereo not given), which growth is on record?
**A.** 21.1% (inactive)

**Q.** `CCOC(=O)c1c(N)sc2cc(O)ccc12` was tested. Which growth did it give?
**A.** 131% (inactive)

**Q.** For `CCN(CC)S(=O)(=O)c1cccc([N+](=O)[O-])c1`, which growth is on record?
**A.** 91.4% (inactive)

**Q.** How did the growth turn out when `CCOC(=O)CC1CSC(Nc2ccccc2)=N1` (stereo not given) was run?
**A.** 106% (inactive)

**Q.** With `CC(C)N1CN2C(=S)NC3C2N(C1)C(=S)N3C` (stereo not given) as the compound, how does the growth read?
**A.** 101% (inactive)

**Q.** `CCN(CC)CC(C)(C)C(=O)/C=C/c1ccccc1` was tested. Which growth did it give?
**A.** -15.2% (active)

**Q.** `COc1cnc2c(c1)C(=O)c1c-2n(CCCN2CCCC2)c(=O)c2cc([N+](=O)[O-])ccc12` was tested. Which growth did it give?
**A.** -41.1% (active)

**Q.** How did the growth turn out when `Fc1cc(C2=NNC(c3ccc[nH]3)C2)ccc1-n1ccc(C(F)(F)F)n1` (stereo not given) was run?
**A.** 89.7% (inactive)

**Q.** For `CCc1ccc(Nc2cc(C)nc3nc(C)nn23)cc1`, which growth is on record?
**A.** -87.8% (active)

**Q.** `NC(=NCCCOc1ccc(F)cc1)Nc1ccc(I)cc1` was tested. Which growth did it give?
**A.** 27.8% (inactive)

**Q.** Which growth does the source give for `Cc1ccc(CSc2nc(-c3ccc(Cl)cc3)c(C#N)c(N3CCOCC3)n2)cc1` here?
**A.** 84% (inactive)

**Q.** Which growth does the source give for `COc1cccc(-c2nn(-c3ccccc3)cc2-c2ccnc(NCCNC(=O)Nc3cccc(C(F)(F)F)c3)c2)c1` here?
**A.** 15.5% (inactive)

**Q.** How did the growth turn out when `COc1ccc(Cn2cc3c(c2-c2ccccc2)CCc2cnoc2-3)cc1` was run?
**A.** 55.2% (inactive)

**Q.** With `Cc1cc(C)c(O)c(CNCCCNCc2cc(C)cc(C)c2O)c1` as the compound, how does the growth read?
**A.** 7.95% (active)

**Q.** How did the growth turn out when `C=C1CCC2C3(C)COC(c4ccc(N(C)C)cc4)OC3CCC2(C)C1C/C=C1/C(=O)OCC1O` (stereo not given) was run?
**A.** 22.2% (inactive)

**Q.** For `COc1ccc(-c2cc(-c3ccc(OC)cc3)c3sc(=O)[nH]c3n2)cc1`, which growth is on record?
**A.** 96.4% (inactive)

**Q.** `CC(C)C1=NOC(=O)C1=Cc1cn(-c2ccccc2)nc1-c1ccccc1` was tested. Which growth did it give?
**A.** 97.2% (inactive)
